The values below come from PubChem BioAssay (EPA / NIEHS).

Usually AC50 stands for the midpoint of the concentration-response curve, whichever way the signal moves.

Activity calls are given as the source filed them. The calls were made as follows: active = hit-call score of the fitted dose curve at least 0.9, where 1 is the maximum; inactive = score below 0.9.

Read-out in assay [1]: Human Leukocyte Antigen - DR isotype (HLADR), HLA-DRA (gene 3122)
Description: BSK_3C_HLADR: BioMAP Diversity Plus: 3C Assay for Human Leukocyte Antigen - DR isotype (HLADR) Biomarker Activity (AID 2283019). Conditions: primary human endothelial cells (HUVEC); actives raise or lower the signal. In outline: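 ELISA readout of surface HLA-DR on human umbilical vein endothelium, taken 24 h after chemical treatment. Gain- and loss-of-signal were both fitted relative to DMSO.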

Read-out in assay [2]: Human Leukocyte Antigen - DR isotype (HLADR), HLA-DRA (gene 3122)
The assay is described as follows: BSK_BE3C_HLADR: BioMAP Diversity Plus: BE3C Assay for Human Leukocyte Antigen - DR isotype (HLADR) Biomarker Activity (AID 2283032). The following applies: primary human bronchial epithelial cells; actives raise or lower the signal. Summed up: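 ELISA read-out of HLA-DR on human lung bronchial epithelial primary cells, measured 24 h post-dosing. Both increases and decreases were scored relative to DMSO vehicle.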

Read-out in assay [3]: Interleukin-8 (IL8), CXCL8 (gene 3576)
The assay is described as follows: BSK_CASM3C_IL8: BioMAP Diversity Plus: CASM3C Assay for Interleukin-8 (IL8) Biomarker Activity (AID 2283042).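 Also: IL-8 protein level quantified by ELISA.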 Conditions: primary human coronary artery smooth muscle cells; actives raise or lower the signal.

Read-out in assay [4]: Monokine induced gamma interferon (MIG), CXCL9 (gene 4283)
The assay is described as follows: BSK_CASM3C_MIG: BioMAP Diversity Plus: CASM3C Assay for Monokine induced gamma interferon (MIG) Biomarker Activity (AID 2283048).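 Also: MIG protein level measured by ELISA.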 Conditions: primary human coronary artery smooth muscle cells; actives raise or lower the signal.

Read-out in assay [5]: Urokinase-type plasminogen activator receptor (uPAR), PLAUR (gene 5329)
Description: BSK_CASM3C_uPAR: BioMAP Diversity Plus: CASM3C Assay for Urokinase-type plasminogen activator receptor (uPAR) Biomarker Activity (AID 2283054).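 Also: cell-surface uPAR protein level quantified by ELISA.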 The following applies: primary human coronary artery smooth muscle cells; actives raise or lower the signal.

Read-out in assay [6]: Intercellular Adhesion Molecule 1 (ICAM1), ICAM1 (gene 3383)
Description: BSK_KF3CT_ICAM1: BioMAP Diversity Plus: KF3CT Assay for Intercellular Adhesion Molecule 1 (ICAM1) Biomarker Activity (AID 2283067). Conditions: primary human keratinocytes with fibroblasts; actives raise or lower the signal. In outline:
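ICAM-1 levels are measured by ELISA 24 h after dosing a primary human co-culture of keratinocytes and foreskin fibroblasts. Activity in either direction is fitted relative to DMSO vehicle.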

Read-out in assay [7]: Macrophage colony-stimulating factor (MCSF), CSF1 (gene 1435)
The assay is described as follows: BSK_LPS_MCSF: BioMAP Diversity Plus: LPS Assay for Macrophage colony-stimulating factor (MCSF) Biomarker Activity (AID 2283083). The following applies: primary human HUVEC with PBMC; actives raise or lower the signal. Summed up:
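ELISA readout of M-CSF after 24 h compound exposure in a human endothelial/PBMC co-culture. Activity, in either direction, is fitted relative to DMSO vehicle.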

Read-out in assay [8]: Tissue Factor, F3 (gene 2152)
The assay is described as follows: BSK_LPS_TissueFactor: BioMAP Diversity Plus: LPS Assay for Tissue Factor Biomarker Activity (AID 2283084). Conditions: primary human HUVEC with PBMC; actives raise or lower the signal. In outline:
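ELISA signal for cell-surface Tissue Factor (CD142) was read 24 h after compound dosing of an LPS-stimulated human endothelial–PBMC primary co-culture. Gain or loss of signal was scored relative to DMSO.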

Read-out in assay [9]: Vascular cell adhesion molecule 1 (VCAM1), VCAM1 (gene 7412)
The assay is described as follows: BSK_LPS_VCAM1: BioMAP Diversity Plus: LPS Assay for Vascular cell adhesion molecule 1 (VCAM1) Biomarker Activity (AID 2283086). Conditions: primary human HUVEC with PBMC; actives raise or lower the signal. Summed up:
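HUVEC + PBMC co-culture, LPS system; compound 24 h; VCAM-1 by ELISA; bidirectional fit vs DMSO control; parallel SRB (0.1%, TCA-fixed, 560 nm) for cytotoxicity.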

Read-out in the next assay: CD40, CD40 (gene 958)
Description: BSK_SAg_CD40: BioMAP Diversity Plus: SAg Assay for CD40 Biomarker Activity (AID 2283088). Conditions: primary human HUVEC with PBMC; actives raise or lower the signal. In outline:
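Compounds were dosed onto a human primary endothelial–PBMC co-culture, and after 24 h CD40 was quantified by ELISA using a fluorescence signal. Activity in either direction was fitted relative to DMSO.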

Read-out in assay [10]: Monocyte Chemoattractant Protein-1 (MCP1), CCL2 (gene 6347)
The assay is described as follows: BSK_SAg_MCP1: BioMAP Diversity Plus: SAg Assay for Monocyte Chemoattractant Protein-1 (MCP1) Biomarker Activity (AID 2283090). The following applies: primary human HUVEC with PBMC; actives raise or lower the signal. In outline: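 MCP-1 levels in the endothelial–PBMC SAg co-culture were quantified by ELISA at 24 h post-dosing; both increases and decreases versus DMSO scored. Cytotoxicity monitored by SRB total protein in parallel cultures.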

Read-out in assay [11]: Monokine induced gamma interferon (MIG), CXCL9 (gene 4283)
Description: BSK_SAg_MIG: BioMAP Diversity Plus: SAg Assay for Monokine induced gamma interferon (MIG) Biomarker Activity (AID 2283092). The following applies: primary human HUVEC with PBMC; actives raise or lower the signal. In outline: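 Endothelial cells and PBMC were co-cultured, exposed to test chemicals, and sampled 24 h later. MIG was measured by ELISA, and responses were fitted in both directions relative to DMSO.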

Read-out in assay [12]: Interleukin-8 (IL8), CXCL8 (gene 3576)
Description: BSK_SAg_IL8: BioMAP Diversity Plus: SAg Assay for Interleukin-8 (IL8) Biomarker Activity (AID 2283094). The following applies: primary human HUVEC with PBMC; actives raise or lower the signal. Summed up: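 ELISA read-out of IL-8 in a primary human vascular co-culture (umbilical vein endothelium plus PBMC), taken 24 h after compound addition. Values derive from bidirectional fits against DMSO negative controls.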

Assay [13] in a line: BSK_SAg_Proliferation: Cell Proliferation Assessment in the BioMAP Diversity Plus: SAg Assay (AID 2283095).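 Also: relative cell number as total protein by SRB absorbance in sub-confluent culture.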 Conditions: primary human HUVEC with PBMC. In outline:
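Cells (endothelium plus PBMC, human primary) were dosed with chemical, cultured 96 h, fixed in 10% TCA and stained with 0.1% SRB. Absorbance at 560 nm gave relative protein, fitted bidirectionally relative to DMSO.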

Assay [14] can be described thus: BSK_3C_Vis: BioMAP Diversity Plus: 3C Assay for Morphology Visualization (AID 2283025).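 Also: fitted both ways so gain or loss versus DMSO counts.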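 As to AC50: light microscopy image of cell morphology used as background control.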 The following applies: primary human endothelial cells (HUVEC). Summed up:
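Chemicals were added to primary human umbilical vein endothelium, cells were incubated 24 h, and morphology was then visualized by light microscopy. Gain or loss of signal was fitted bidirectionally relative to DMSO.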

The nature of assay [15]: BSK_BT_Bcell_Proliferation: Viability Assessment in the BioMAP Diversity Plus: BT Assay for B cell Proliferation (AID 2284227). Conditions: primary human B cells with PBMC. Summed up: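 Read-out is absorbance at 560 nm from sulforhodamine B staining of total protein, reflecting relative cell numbers in a human B cell and PBMC co-culture after 72 h of chemical exposure. Values were referenced to DMSO.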

Read-out in assay [16]: Interleukin 17A (IL17A), IL17A (gene 3605)
Description: BSK_BT_xIL17A: BioMAP Diversity Plus: BT Assay for Interleukin 17A (IL17A) Biomarker Activity (AID 2284229). The following applies: primary human B cells with PBMC. Summed up: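 Secreted IL-17A was the measured endpoint, read by Luminex xMAP multiplex in supernatants of a human B cell/PBMC co-culture harvested 24 h after chemical dosing. Signal increase relative to DMSO defined activity.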

Read-out in assay [17]: Collagen III, COL3A1 (gene 1281)
Description: BSK_MyoF_CollagenIII: BioMAP Diversity Plus: MyoF Assay for Collagen III Biomarker Activity (AID 2284239). Conditions: primary human lung fibroblasts. Summed up:
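ELISA read-out of collagen III from human lung fibroblasts after 24 h of chemical treatment. The DMSO control served as negative control and baseline, with values fitted in the positive direction.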

Read-out in assay [18]: Interleukin 2 (IL2), IL2 (gene 3558)
The assay is described as follows: BSK_BT_xIL2: BioMAP Diversity Plus: BT Assay for Interleukin 2 (IL2) Biomarker Activity (AID 2284245). The following applies: primary human B cells with PBMC. Summed up:
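B cell + PBMC co-culture (human primary), compound added, 24 h incubation; secreted IL-2 measured multiplexed on Luminex xMAP; gain-of-signal fit vs DMSO.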

Read-out in assay [19]: Matrix Metallopeptidase 1 (MMP1), MMP1 (gene 4312)
Description: BSK_MyoF_MMP1: BioMAP Diversity Plus: MyoF Assay for Matrix Metallopeptidase 1 (MMP1) Biomarker Activity (AID 2284268). The following applies: primary human lung fibroblasts. In outline:
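Lung fibroblast cultures were dosed with test chemicals and, after 24 h, MMP1 levels were measured by ELISA; responses were referenced to DMSO and analysed for increases.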

For `O=[N+]([O-])O`, the result in assay [1], in assay [2], in assay [3], in assay [4], in assay [5] and in [6] was inactive. For the same compound, the outcome is “inactive” in assay [7]; “inactive” in assay [8]; “inactive” in [9]; “inactive” with CD40, CD40 (gene 958); “inactive” in assay [10]; “inactive” in [11]. The result in assay [12] and in assay [13] was inactive.
Consider `O=C1C(Cl)=C(Cl)C(=O)C(Cl)=C1Cl`, for which the concentration at half-maximal activity (AC50) in assay [1] is 6.64 µM (active); in assay [14], 4.54 µM (active); in assay [4], 29.1 µM (active); in assay [5] it was 20 µM (active); in assay [6] it was 20 µM (active); in assay [7], 25.2 µM (active). Moreover, the concentration at half-maximal activity (AC50) was 30.1 µM (active) in assay [8]; 16.2 µM (active) in [9]; 25.3 µM (active) with CD40, CD40 (gene 958); 37.9 µM (active) in assay [10]; 36.2 µM (active) in assay [11]; 28 µM (active) in assay [12]. Further, the half-maximal activity concentration (AC50) in assay [13] is 7.77 µM (active); in assay [15], 26 µM (active); in assay [16] it was 20 µM (active); in assay [17] it was 14.4 µM (active); in assay [18], 29.3 µM (active). The outcome in [3] and in assay [19] was inactive.
Regarding `O=C(CCl)c1ccccc1`, the half-maximal activity concentration (AC50) in assay [1] was 3.04 µM (active); in assay [14], 4.12 µM (active); in [2], 30.4 µM (active); in assay [3], 11.2 µM (active); in assay [4], 10.5 µM (active); in assay [5], 10.4 µM (active). Besides, the concentration at half-maximal activity (AC50) was 21.3 µM (active) in assay [6]; 4.37 µM (active) in [7]; 5.81 µM (active) in [8]; 3.68 µM (active) in assay [9]; 5.77 µM (active) with CD40, CD40 (gene 958); 6.73 µM (active) in assay [10]. In addition, the values for the half-maximal activity concentration (AC50) in [11], in assay [12] and in assay [13] were 8.77 µM (active), 5.88 µM (active) and 1.06 µM (active), respectively.
Regarding `COCC(=O)N(c1c(C)cccc1C)N1CCOC1=O`, the result in assay [1], in [14], in [2], in assay [3], in assay [4] and in assay [5] was inactive. The outcome in assay [6] is “inactive”; in assay [7] it was “inactive”; in assay [8], “inactive”; in [9] it was “inactive”; with CD40, CD40 (gene 958) it was “inactive”; in [10], “inactive”. Besides, the result in assay [11], in assay [12], in assay [13], in assay [15], in assay [16] and in [17] was inactive. The outcome in [18] and in assay [19] was inactive.
